Assay outcomes deposited in PubChem BioAssay by National Center for Advancing Translational Sciences (NCATS).
CHX counter: affects cycloheximide protein synthesis inhibition readout, counter-screen. 300,000 tested, 12% active. cell reporter, cycloheximide protein synthesis inhibition counterscreen. max response, %. AID 2314; in the data active = max response mostly above about 13%, no sharp cut-off; inactive = mostly below about 14%; also: read at 38.3 µM for the half of the compounds with a filed dose; 0% is about no effect
Shiga inhibitor: inhibitors of Shiga toxin in Vero cells; inhibition, % at 38.7 µM; 290,000 tested, 9.2% active; Vero cells, Shiga toxin protein synthesis inhibition reporter; in the data active = inhibition mostly above about 28%, no sharp cut-off; inactive = mostly below about 43%; also: 0% is about no effect
Pf growth 48h: inhibits P. falciparum growth in the first generation, 48 h. 310,000 tested, 5.9% active. Potency, µM (top dose mostly 28.7 µM), for inactives: top-dose activity change, negative = inhibition, hits mostly inhibitors. P. falciparum luciferase growth in erythrocytes, 48 h; also: potency is read from the fitted curve at half-maximal effect; % is scaled to controls: 0 for no effect and ±100 for the full control effect
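Growth was read as firefly luciferase luminescence after a 48 h, 37 C, 5% CO2 exposure of compounds to reporter-bearing P. falciparum cultures (0.1% parasitemia, 2% hematocrit final) in Albumax-supplemented RPMI 1640.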
HCMV antiviral: inhibitors of human cytomegalovirus. HFF cells, HCMV-luciferase reporter, 72 h; active compounds read low. activity change, negative = inhibition, % at 57.5 µM. 410,000 tested, 4.5% active. AID 1259415; in the data active = activity change below about -60%; inconclusive = no clear call, values can overlap the other calls; inactive = above about -39%; also: % is scaled to controls: 0 for no effect and ±100 for the full control effect
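Two compound doses tested in HFFs infected with HCMV-luciferase, MOI 1 PFU/cell, 72 h at 37C. Lysate luminescence read with OneGlo; data normalized against buffer-only and 10uM Salinomycin inhibitor controls.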
HCV inhibitor: inhibitors of hepatitis C virus infection; Huh7.5.1 HCVcc-Cre infection, luciferase reporter, 44 h; Potency, µM (highest dose often 41.8 µM), for the others: at the top dose activity change, negative = inhibition, hits mostly inhibitors; 340,000 tested, 3.4% active; AID 651820; also: potency is read from the fitted curve at half-maximal effect; % is scaled to controls: 0 for no effect and ±100 for the full control effect
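Seed cells (1,000/well) for 4 h; treat with compound and infect with HCVcc-Cre, moi about 0.5. Incubate 44 h, then detect luciferase activity.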
Pf growth 96h: P. falciparum growth inhibition at 96 hour, primary screen for plastid delayed-death inhibitors; P. falciparum luciferase reporter growth, 96 h; Potency, µM (highest dose often 28.7 µM), for inactives: at the top dose activity change, negative = inhibition, most hits filed as inhibitors; 320,000 tested, 6.9% active; AID 504834; also: potency is read from the fitted curve at half-maximal effect; % is scaled to controls: 0 for no effect and ±100 for the full control effect
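Two-generation exposure (96 h) targets delayed-death phenotype. Reporter parasites carrying integrated firefly luciferase, in red cells at 2% hematocrit and 0.05% parasitemia final, kept at 37 C, 5% CO2; luminescence loss indicates inhibition.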
* = called active by the depositor; ? = inconclusive; . = no result shown; [ ] = remark or other dose. Compounds with a hit are over-represented: about 21% of the library has one in this group of screens. Unless noted, calls follow the shape of the dose curve; as a rule, active = well fitted inhibition curve with a large enough effect; inconclusive = small, poorly fitted or top-dose-only effect, or another doubt; inactive = no such curve, though single readings can be large or run the other way.

SMILES	CHX counter	Shiga inhibitor	Pf growth 48h	HCMV antiviral	HCV inhibitor	Pf growth 96h
CCc1ccccc1Nc1nn2c(=O)c3ccc(C(=O)NC(C)C)cc3nc2s1	.	.	.	5.1	.	.
CN(C)c1nc(N)nc(-c2nc3ccccc3s2)n1	39.4*	100.8*	136.3%	104.9	5.5%	.
COCCCNCCC(CCC(C)C)c1ccc2c(c1)OCO2 (configuration not stated)	-2.7	-7.5	?	11.0	14.1µM*	?
Cc1[nH]c2ccccc2c1/C=C/c1nc2ccccc2c(=O)n1-c1cccc([N+](=O)[O-])c1	-0.6	-12.5	2.08µM*	-85.9*	7.8%	3.7µM*
COc1cccc(-n2cnc3sc(C)cc3c2=O)c1	16.3	27.5	16.6%	-14.1	17.7%	8.3%
COc1ccc(-c2c[n+]3c(n2-c2ccc(C)cc2)CCCCC3)cc1	14.1	37.1	0.928µM*	-97.4*	?	0.294µM*
NS(=O)(=O)c1ccc(S(=O)(=O)N(CCc2ccccc2)Cc2ccccn2)cc1	-3.4	-10.2	-12.4%	5.5	14.0%	?
O=C(NCc1ccco1)c1ccc(S(=O)(=O)N2CCCCC2)cc1	-2.1	-2.3	-0.1%	7.9	-2.8%	27.7%
N#Cc1ccccc1CSc1nc2ncc(Br)cc2[nH]1	0.4	15.3	-9.8%	19.0	?	9.0%
CCOC(=O)C1CCN(C(=O)c2ccc(OCC)c(OCC)c2)CC1	-2.2	-16.4	-22.0%	-26.8	10.2%	14.7µM*
O=C(NCCc1ccccc1)c1cc(-c2ccco2)on1	44.5*	104.2*	496.0%	109.4	?	45.1%
COc1ccc(-c2nc3ccccc3n2Cc2ccc(C(C)C)cc2)cc1	.	.	.	-73.3*	.	.
COc1ccc(N(CC(=O)NC2CC3CCC2C3)S(=O)(=O)c2ccc(C)cc2)cc1 (configuration not stated)	1.9	-6.6	-17.8%	22.2	-29.1%	13.1µM*
CC(=O)c1nn(-c2ccc(Cl)cc2)cc1C(=O)c1ccccc1	.	.	.	?	-23.9%	.
Cc1ccc(CNC(=O)CCCn2nc(C)n3ccnc3c2=O)cc1	-1.9	-5.3	-4.2%	-11.2	11.3%	-10.9%
O=C(NCCN1CCCCCC1)C1CCC(CNS(=O)(=O)c2cccc3cccnc23)CC1 (configuration not stated)	-6.5	-12.0	.	11.5	3.9%	?
Cn1c(SCc2nc3ccccc3[nH]2)nnc1-c1cccnc1	14.0	31.2	7.7%	24.6	16.1%	1.85µM*
COc1ccc2c(CNC3CCCC3)c(C(=O)O)n(Cc3ccccc3C)c2c1	.	.	.	2.4	.	.
Cc1ccc(C)c(NC(=O)c2cnn3ccccc23)c1	14.0*	66.4	.	45.1	9.1%	-11.8%
Oc1ccc(CNc2ccccc2)c2cccnc12	-2.3	1.9	?	.	?	37.5%
S=C(Nc1ccc(Cl)cc1)N1CCCCC1	13.0*	28.4	28.5%	-30.0	8.0%	22.0%
COc1cc(-c2ccc3c(=O)c4ccccc4sc3c2)cc(OC)c1OC	.	.	.	18.7	23.6%	.
COc1ccccc1N(C(=O)c1snc(C(N)=O)c1N)C(C(=O)NC1CCCCC1)c1cccc(OC)c1OC (configuration not stated)	1.7	-13.5	8.28µM*	?	?	-8.4%
Cc1nnc(NC(=O)c2ccco2)s1	1.5	-10.6	-4.0%	35.5	0.5%	77.1%
COCCn1c(SCC(=O)Nc2c(C)n(C)n(-c3ccccc3)c2=O)nc2ccccc2c1=O	.	.	-14.3%	0.0	-7.9%	-25.1%
SMILES	CHX counter	Shiga inhibitor	Pf growth 48h	HCMV antiviral	HCV inhibitor	Pf growth 96h
O=C(COc1ccc2c3c(c(=O)oc2c1)CCC3)Nc1ccccn1	19.6*	18.7	128.2%	-19.4	0.0%	188.6%
N#Cc1cccnc1Nc1ccc(Cl)cc1	10.3	7.8	12.9%	14.1	12.0%	49.1%
Cc1cccc(C(=O)N2CCN(c3ccc([N+](=O)[O-])c(NCc4ccco4)c3)CC2)c1	0.9	15.4	?	-31.0	?	11.7µM*
CCc1nc2ccc(C(=O)Nc3ccc4c(c3)OCC(=O)N4)cn2c1N(C)C(=O)Cc1ccccc1	.	.	.	-7.0	.	.
Cc1noc(C)c1NC(=O)NCCN1CCN(Cc2ccccc2)CC1	-2.9	-6.3	36.2%	54.1	5.2%	43.8%
COc1cccc(C(=O)N/N=C/c2ccc(Oc3ccc([N+](=O)[O-])cn3)c(OC)c2)c1	16.0	41.6	4.1%	-36.3	10µM*	-1.7%
O=C(Nc1nc(-c2ccccc2)c(-c2ccccc2)o1)c1ccc(F)cc1	0.4	6.6	?	-22.4	?	9.28µM*
Cc1sc2ccc3sccc3c2[n+]1C	-1.7	-8.6	-4.1%	10.3	-2.1%	14.7µM*
CCCS(=O)(=O)c1c(S(=O)(=O)CCC)c2c(N)cccn2c1C(=O)c1ccc(Br)cc1	0.4	-3.6	11.7µM*	?	?	-24.3%
COC(=O)CSc1ccc(S(=O)(=O)N2CCOCC2)cc1[N+](=O)[O-]	-1.4	-12.2	20.0%	?	16.4%	10.4µM*
CC(C)S(=O)(=O)c1csc(NC(=O)Nc2cccc([N+](=O)[O-])c2)c1Cl	3.5	13.0	?	6.0	25.1µM*	?
CCCC(=O)c1ccc(N2CCCC2)c(F)c1	36.9*	76.1*	201.6%	72.3	6.3%	0.8%
COc1ccc(NC(=O)Cn2c(=O)n(CCc3ccccc3)c(=O)c3ccccc32)cc1	.	.	.	25.7	.	.
Cc1ccn2cc(C(=O)NCc3ccco3)nc2c1	24.8*	58.0*	84.0%	-27.9	21.3%	3.5%
CCN1CCN(c2cc3c(nn2)Oc2ccccc2N3C)CC1	49.0*	52.0*	138.9%	63.0	?	14.1%
COc1cccc(C(=O)O/N=C(\N)Cc2ccc(Cl)cc2)c1	14.2	18.6	10.4µM*	57.8	10.6%	139.2%
CCOC(=O)c1scc(-c2ccccc2)c1S(=O)(=O)Nc1ccc(N(C)C)cc1	.	.	.	-19.0	.	.
COc1ccc(S(=O)(=O)N(CC(=O)N2CCN(c3ccccc3)CC2)c2ccccc2)cc1	0.8	5.8	.	2.3	?	?
COc1ccc2nc(/C=N/NC(=O)CCCCCNC(=O)OC(C)(C)C)ccc2c1	40.7*	138.2	?	4.9	?	?
O=C(c1cc2sccc2n1Cc1ccc(F)cc1)N1CCN(c2nc3ccccc3s2)CC1	0.3	10.0	?	?	3.16µM*	30.9%
CCOc1ccc(/C=N/Nc2cc(N3CCOCC3)nc(C)n2)c(O)c1	-2.5	-6.8	-7.0%	172.7	-22.4%	6.57µM*
O=C(CSc1ncc(S(=O)(=O)c2ccc(Br)cc2)c(=O)[nH]1)NCc1ccccc1Cl	.	.	.	-33.5	.	.
Cc1cc2cc(CNC(=O)Nc3ccccc3)ccc2n1C	18.4*	47.7*	-6.2%	12.3	13.9%	-18.6%
O=c1c2cc([N+](=O)[O-])ccc2sn1-c1ccccc1	.	.	.	31.0	.	.
N#C[C@@H](c1ccccc1)C1CCN(S(=O)(=O)CCCCl)CC1	.	.	.	-2.5	.	.
O=C(O/N=C1\CCCc2ccccc21)c1cccc(Cl)c1	13.3*	7.4	35.4%	36.3	0.3%	15.0%
COCC(=O)Nc1ccc(C)c(Cl)c1	5.1	7.5	19.1%	-20.6	2.0%	.
COc1ccc(Cn2cc(S(=O)(=O)c3ccc(Cl)cc3)c(=O)c3cc4c(cc32)OCO4)cc1	.	.	.	5.3	.	.
